The source of these data is PubChem BioAssay (NCI).

A short description of assay [1]: NCI Yeast Anticancer Drug Screen. Data for the rad50 strain (AID 155).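 Note: 0% = growth of vehicle-only cultures of the same strain.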 To be noted: S. cerevisiae rad50 strain growth inhibition; at 50.0 µM; hits give high values. An outline of the steps: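 Compounds were tested on a yeast strain with an engineered DNA damage repair alteration; the reported value is growth inhibition normalised to vehicle treatment.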
A short description of assay [2]: NCI Yeast Anticancer Drug Screen. Data for the mec2-1 strain (AID 157). Particulars: S. cerevisiae mec2-1 strain, at 50.0 µM, hits give high values. An outline of the steps:
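Cells of the genetically defined mec2-1 yeast strain are incubated with test compound. Inhibition of growth is calculated against vehicle-treated controls.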

Assay [3] can be described thus: NCI Yeast Anticancer Drug Screen. Data for the sgs1 mgt1 strain (AID 161).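 Note: 0% = growth of cultures given vehicle only.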 To be noted: S. cerevisiae sgs1 mgt1 strain, at 50.0 µM, hits give high values. An outline of the steps:
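Inhibition of yeast growth, normalised to vehicle-treated controls, is reported for a strain bearing genetic alterations in DNA damage repair.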

Assay [4] in a line: NCI Yeast Anticancer Drug Screen. Data for the cln2 rad14 strain (AID 165).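 Note: 0% = growth equal to vehicle treated cultures.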 To be noted: S. cerevisiae cln2 rad14 strain, at 50.0 µM, hits give high values. An outline of the steps:
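The screen exposed genetically defined yeast (cln2 rad14) to test compounds and scored growth inhibition relative to vehicle-treated controls.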

Assay [5] in a line: NCI Yeast Anticancer Drug Screen. Data for the bub3 strain (AID 167). To be noted: S. cerevisiae bub3 mutant strain, at 50.0 µM, hits give high values. An outline of the steps: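 Growth of a checkpoint-deficient yeast mutant is measured after compound exposure. Values represent inhibition relative to vehicle.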
Assay [6] can be described thus: NCI Yeast Anticancer Drug Screen. Data for the mlh1 rad18 strain (AID 175). To be noted: S. cerevisiae mlh1 rad18 strain growth inhibition; at 50.0 µM; hits give high values. An outline of the steps: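 Compound-treated yeast growth, normalised to vehicle controls. Strain bears defined DNA repair mutations.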

Each structure is given as a SMILES string. This is part of a sample that, as a whole, favours compounds with a hit. Of some 79,000 tested, about 15% had one in any assay. A number with no mark means an inactive call. The source made the active and inactive calls. Cut-off read from the data, not from the text of the source: active = growth inhibition above about 70%; inactive = the rest.

For the molecule `O=C1O[C@@H](c2ccccc2)C[C@@H]1CN1CCOCC1`, the growth inhibition was 24.4% in assay [1]; 13.7% in assay [2]; 22.7% in assay [3]; 26.1% in assay [4]; 3.15% in assay [5]; 15.1% in assay [6].

With `NCC(N)=O`, the growth inhibition in assay [1] is -1.6%; in assay [2], -14.2%; in assay [3], -29%; in assay [4], -35%; in assay [5], -36.2%; in assay [6], 4.1%.

Take `O=C(C(=Cc1ccc(F)cc1)C(=O)c1ccccc1)c1ccccc1`: the growth inhibition is 1.75% in assay [1]; 6.2% in assay [2]; -12% in assay [3]; 5.95% in assay [4]; 3.35% in assay [5]; 26.6% in assay [6].

As for `O=C(c1ccccc1)c1cccc2c1ccc1ccccc12`, the growth inhibition in assay [1] is 13.4%; in assay [2] it was 38.9%; in assay [3] it was 38.3%; in assay [4], 17%; in assay [5], 23.4%; in assay [6], 32.5%.

Take `O=C1C2Cc3ccccc3CN2C(=O)N1CCN1CCOCC1` (stereo unspecified): the growth inhibition is 7.25% in assay [1]; -21.8% in assay [2]; -4.15% in assay [3]; 12.8% in assay [4]; 3.25% in assay [5]; 22.6% in assay [6].

Consider `COc1ccc(N(CN2C(=O)CCC2=O)CS(=O)(=O)c2ccc(Cl)cc2)cc1`, for which the growth inhibition was 16.6% in assay [1]; 0.2% in assay [2]; 11.5% in assay [3]; 14.9% in assay [4]; -3.75% in assay [5]; -16.4% in assay [6].

`COC1C(O)CC(OC2CC(OC3CC(O[C@@H]4C(=O)c5c(cc6cc(OC7CC(OC8CC(O)C(O)C(C)O8)C(O)C(C)O7)c(C)c(O)c6c5O)C[C@H]4[C@H](OC)C(=O)[C@@H](O)[C@@H](C)O)OC(C)C3O)OC(C)C2O)OC1C` (stereo partly specified): the growth inhibition in assay [1] was 38.7%; in assay [2], 28.9%; in assay [3], 41.7%; in assay [4], 43.7%; in assay [5], 49.5%; in assay [6] it was 48.5%.

On to `CCOC(=O)/C=C(\C)c1ccc(Cl)cc1`, for which the growth inhibition in assay [1] is 4.4%; in assay [2], -18.6%; in assay [3] it was -1.6%; in assay [4] it was 3.8%; in assay [5], -10.1%; in assay [6] it was 14.7%.

In the case of `CC1CC(c2ccccc2)=Nc2ccccc2S1` (stereo unspecified), the growth inhibition in assay [1] is 18.2%; in assay [2] it was 12.9%; in assay [3], 16.2%; in assay [4], 19.5%; in assay [5], 6.5%; in assay [6], -9.4%.

In the case of `CC(C)(C)OC(=O)N(CCCN)CCCCN`, the growth inhibition was -7.65% in assay [1]; -9.75% in assay [2]; -40.5% in assay [3]; -21.4% in assay [4]; -32% in assay [5]; -53.9% in assay [6].

Consider `CCCCCCCCSc1nc2ccc(N=Cc3ccccc3O)cc2s1`, for which the growth inhibition in assay [1] is 75% (active); in assay [2], 31.7%; in assay [3], 73.3% (active); in assay [4], 53.6%; in assay [5], 21.7%; in assay [6], 36.1%.

For `O=C1CCC(C2(O)c3ccccc3-c3ccccc32)C(=O)N1` (stereo unspecified), the growth inhibition in assay [1] was -20.7%; in assay [2], -16.1%; in assay [3], -22.3%; in assay [4], 22.4%; in assay [5], 4.65%; in assay [6], 1.4%.

In the case of `NC(=O)c1ccc[n+](CC(=O)Nc2ccccc2)c1`, the growth inhibition in assay [1] was -5.6%; in assay [2], 0.65%; in assay [3], 6.45%; in assay [4], -30.6%; in assay [5], 1.95%; in assay [6], 3.8%.

In the case of `CCCCCCC(=O)/C=C/c1cc(Cl)cc(Cl)c1OCOC`, the growth inhibition was 35% in assay [1]; 26.1% in assay [2]; 25.1% in assay [3]; -4.4% in assay [4]; 18.4% in assay [5]; 5.6% in assay [6].

With `Cc1nc(-c2ccccc2)[nH]c(=O)c1Cc1cc2c(cc1O)OCC2`, the growth inhibition in assay [1] is 21.8%; in assay [2], 6.6%; in assay [3], 6.9%; in assay [4] it was -12.2%; in assay [5], -7.85%; in assay [6], 8.4%.

Regarding `O=S(=O)(c1ccccc1)C1C2CCC(O2)C1S(=O)(=O)c1ccccc1` (stereo unspecified), the growth inhibition is 19.4% in assay [1]; 7.8% in assay [2]; 15.7% in assay [3]; 30.9% in assay [4]; 29.6% in assay [5]; 10.1% in assay [6].

Take `O=[N+]([O-])c1ccc(-c2nc3ccc(Cl)cc3[nH]2)cc1`: the growth inhibition in assay [1] was -16.1%; in assay [2], 30.9%; in assay [3] it was 25.2%; in assay [4], 21.9%; in assay [5], 9.55%; in assay [6], 44.5%.

For the molecule `COc1cc(O)c(C(C)=O)c(OC)c1`, the growth inhibition in assay [1] is -8.25%; in assay [2] it was -12.8%; in assay [3] it was -10.1%; in assay [4] it was -31.1%; in assay [5], -0.2%; in assay [6], -2.05%.

As for `CCCCCCC(C)C(=O)Nc1ccccc1` (stereo unspecified), the growth inhibition in assay [1] was 16.7%; in assay [2], -11.8%; in assay [3], 10.7%; in assay [4] it was 2.75%; in assay [5], -2.95%; in assay [6], -17.1%.

For `c1ccc2c(c1)ncn2C1CCCCO1` (stereo unspecified), the growth inhibition was 4.7% in assay [1]; -9.8% in assay [2]; -16.8% in assay [3]; 0.9% in assay [4]; -7.45% in assay [5]; -38.3% in assay [6].

In the case of `C=CCNC(=S)N/C=C(\C#N)c1nc2ccccc2s1`, the growth inhibition in assay [1] is 0.3%; in assay [2] it was -6.3%; in assay [3] it was -15%; in assay [4], 32.4%; in assay [5] it was -4.35%; in assay [6], 31.3%.
